Screening results (PubChem)
KCNH2 WT inh – inhibitors of human wildtype KCNH2 potassium channel; activity change, % at 1.84 µM; Q12809; hit rate 0.37% among 340,000; U2OS, BacMam KCNH2, thallium flux FluxOr; hits give low values;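 active means maximum activity change below -70%; inconclusive means maximum activity change between -70% and -50%; inactive means maximum activity change above -50%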
Target sequence (Q12809 whole entry, looked up): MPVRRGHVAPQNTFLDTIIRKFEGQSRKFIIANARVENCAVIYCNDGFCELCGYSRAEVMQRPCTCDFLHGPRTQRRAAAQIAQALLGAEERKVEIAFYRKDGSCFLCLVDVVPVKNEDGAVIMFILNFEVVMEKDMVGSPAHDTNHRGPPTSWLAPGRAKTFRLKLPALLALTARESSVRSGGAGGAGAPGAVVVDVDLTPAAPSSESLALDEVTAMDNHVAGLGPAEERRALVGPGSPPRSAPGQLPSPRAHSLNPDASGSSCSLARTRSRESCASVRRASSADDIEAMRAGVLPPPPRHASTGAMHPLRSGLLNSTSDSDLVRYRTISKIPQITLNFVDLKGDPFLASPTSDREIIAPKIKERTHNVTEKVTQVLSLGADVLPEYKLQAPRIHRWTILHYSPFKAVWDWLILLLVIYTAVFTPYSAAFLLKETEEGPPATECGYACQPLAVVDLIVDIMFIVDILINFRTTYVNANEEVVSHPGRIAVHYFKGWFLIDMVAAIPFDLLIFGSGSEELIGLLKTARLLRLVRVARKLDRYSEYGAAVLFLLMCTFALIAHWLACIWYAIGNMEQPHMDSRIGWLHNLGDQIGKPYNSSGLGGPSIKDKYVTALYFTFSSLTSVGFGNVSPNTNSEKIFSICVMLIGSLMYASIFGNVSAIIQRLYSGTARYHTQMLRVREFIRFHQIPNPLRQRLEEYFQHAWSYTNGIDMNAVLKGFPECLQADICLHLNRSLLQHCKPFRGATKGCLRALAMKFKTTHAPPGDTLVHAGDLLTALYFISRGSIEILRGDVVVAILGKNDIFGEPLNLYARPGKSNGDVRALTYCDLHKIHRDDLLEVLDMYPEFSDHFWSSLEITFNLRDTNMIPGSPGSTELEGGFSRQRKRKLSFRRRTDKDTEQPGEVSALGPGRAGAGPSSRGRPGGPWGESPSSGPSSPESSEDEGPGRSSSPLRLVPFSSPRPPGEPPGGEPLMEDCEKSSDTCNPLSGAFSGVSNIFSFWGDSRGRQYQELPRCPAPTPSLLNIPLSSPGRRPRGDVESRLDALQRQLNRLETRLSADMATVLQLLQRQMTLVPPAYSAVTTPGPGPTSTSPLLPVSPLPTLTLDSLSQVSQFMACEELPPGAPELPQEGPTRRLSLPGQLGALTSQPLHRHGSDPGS
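U2OS cells transduced with wild-type KCNH2 virus are loaded with FluxOr dye for 45 min, and thallium flux is measured in kinetic reads before and after stimulation buffer. Rate constants are normalized to DMSO controls.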
GLS inh – inhibitors of human glutaminase (GLS). AID 624170. hit rate 0.21% among 410,000. Potency, µM (doses to about 45.5 µM), usual class: inhibitors. GLS enzymatic activity, qHTS titration
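Assay buffer: 45 mM KH2PO4 pH 8.2, 0.02% Tween-20. hKGA acts on L-glutamine (1 mM solution added); product glutamate is reported by an oxidase/peroxidase Amplex Red coupling, with fluorescence taken at baseline and 30 min.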
HEK293 tox – cytotoxic in the GLP-1 receptor inverse agonist counter-screen. HEK293 cAMP-luciferase reporter cells, luminescence, 24 h. Potency, µM (titrated, usually from 38.3 µM), hits mostly inhibitors. hit rate 0.13% among 410,000. AID 624418;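 further: loss of luciferase light is scored as toxicity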
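To flag toxic compounds, the library was rerun on cells for 24 hr at 37 deg C and 5% CO2. Viability-linked luminescence was captured 12 min after adding luciferase detection reagent.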
KCNH2 3.1 inh – blocks the human KCNH2 3.1 channel isoform | hit rate 0.95% among 340,000 | activity change, % (tested at about 1.8 µM) | U2OS KCNH2 3.1, thallium flux FluxOr; hits give low values;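 active means maximum activity change below -70%; inconclusive means maximum activity change from -70% to -50%; inactive means maximum activity change above -50%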;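 further: thallium influx rate constant from kinetic fluorescence after stimulation buffer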
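Virally transduced U2OS (3.1 isoform, 4 h infection in dark at RT) → overnight 37 C → FluxOr + Red40 in HBSS/HEPES, 45 min → stimulation buffer, 2 min kinetic read → rate constant vs DMSO controls.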
GLP-1R agonist – GLP-1 receptor (human) agonism; P43220; HEK293 GLP-1R CRE-luciferase, luminescence, 4-6 h; cells express a hypersensitive GLP-1R form; Potency, µM (series often up to 45.6 µM), most hits filed as activators; hit rate 0.007% among 380,000; AID 624172
GLP-1R inv ag – GLP-1 receptor (human) inverse agonism | HEK293 GLP-1R CRE-luciferase, luminescence, 24 h; GLP-1R form is constitutively active | Potency, µM (highest dose often 38.3 µM), usual class: inhibitors | hit rate 1.6% among 410,000 | AID 624417; further: nearly all actives have a fitted effect of over 55% in size
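Assay principle: reduced luminescence from a cAMP-responsive reporter in HEK293 cells co-expressing a constitutively active GLP-1R. Conditions: 24 hr compound incubation, 37 deg C, 5% CO2.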
A number is an active result; 0 = inactive; ? = inconclusive; - = not tested or not shown. Only some compounds are listed: those with a hit (about 2.8% of all), similar ones and a draw of the others. Unless noted, the call rests on the fitted dose curve; in most records, active means well fitted curve in the direction sought with a large enough effect; inconclusive means small, poorly fitted or top-dose-only effect, or another doubt; inactive means no such curve, though single readings can be large; an effect the other way counts as inactive or inconclusive.

SMILES	KCNH2 WT inh	GLS inh	HEK293 tox	KCNH2 3.1 inh	GLP-1R agonist	GLP-1R inv ag
O=C(NCCN1CCN(C(=O)c2ccc(Br)cc2)CC1)c1ccc(Br)cc1	0	0	0	-83	0	?
Cc1ccc(Cc2c(-c3ccc(C)cc3)nc3cc(C)ccn23)cc1	0	0	?	0	0	?
N=c1n(CCN2CCCCC2)c2ccccc2n1CC(=O)c1cccs1	0	0	0	0	0	5.6µM
C=CCn1c2[n+](c3ccccc3c1=O)CCCCC2	0	0	0	-113	0	0
CCOC(=O)C1=CN(Cc2cccc(F)c2)S(=O)(=O)NC1c1ccc2ccccc2c1 (centres undefined)	0	0	0	0	0	13µM
O=C(Nc1cc(S(=O)(=O)N2CCCCC2)ccc1Cl)c1ccccc1NS(=O)(=O)c1ccc(F)cc1	0	0	?	0	0	2.8µM
Cc1ccc(C(=O)N2CCc3cc(CNC(=O)CSc4ccccc4)ccc32)cc1	-	0	0	-	-	?
Cc1ccc(S(=O)(=O)N2C=CC(C(F)(F)F)=NCC2)cc1	-76	0	0	0	0	0
Cc1cccc(C(=O)NC(NCCc2ccccc2)C(Cl)(Cl)Cl)c1 (centres undefined)	0	0	0	?	0	4.5µM
COc1ccc(CCN=C(N)NS(=O)(=O)c2cc(F)ccc2OC)cc1	0	0	0	0	0	0
Cc1ccnc(NC(=O)CCC(=O)c2cccs2)c1	0	0	0	0	0	5.6µM
CCc1nnc(NC(=O)c2ccc3ccccc3n2)s1	0	0	?	0	0	7.9µM
O=C(O)c1ccc2noc(-c3ccccc3)c2c1	0	?	0	0	0	0
CN(Cc1ccccc1)C(=O)C1CCN(S(=O)(=O)c2cccc3nonc23)CC1	0	10µM	0	0	0	0
COC(=O)C(CCCCNC(=O)c1ccc([N+](=O)[O-])cc1)NC(=O)c1ccc([N+](=O)[O-])cc1 (centres undefined)	?	0	0	-92.9	0	0
Cc1ccc(O)c(CNc2cnc3ccccc3c2)c1	0	0	0	0	0	?
Cc1cc(C)c2cc(CN(CCN(C)C)C(=O)Nc3ccccc3Cl)c(=O)[nH]c2c1	0	0	0	0	0	10µM
CCCCn1cnc2c(c(-c3ccccc3)c(-c3ccccc3)n2Cc2ccco2)c1=N	0	0	?	0	0	?
CCOCCCNC(=O)/C(C#N)=C/c1ccc(Cl)c([N+](=O)[O-])c1	0	?	?	0	0	11µM
CCc1ccc(OCC(=O)NC(NC(=S)Nc2ccc(C)cc2C)C(Cl)(Cl)Cl)cc1 (centres undefined)	0	0	?	0	0	5µM
Cc1noc(-c2ccc(N3CCCCC3)c([N+](=O)[O-])c2)n1	-	0	0	-	-	0
Cc1ccc(SCc2nc(-c3ccc(C(=O)NCC(C)c4ccccc4)cc3)oc2C)cc1 (centres undefined)	-	0	0	-	-	4.5µM
CC(C)(C)N(C=C(Cl)Cl)C(=O)NC1CCCCC1	0	0	0	0	0	0
CC(C(=O)Nc1cccc([N+](=O)[O-])c1)N1CCN(C/C=C/c2ccccc2)CC1 (centres undefined)	0	0	0	-85.3	0	10µM
Cc1sc2ncn(CC(=O)N3CCN(c4ccc(Cl)cc4)CC3)c(=O)c2c1S(=O)(=O)N1CCN(c2ncccn2)CC1	-	0	0	-	0	0
SMILES	KCNH2 WT inh	GLS inh	HEK293 tox	KCNH2 3.1 inh	GLP-1R agonist	GLP-1R inv ag
O=Nc1[nH]c(=O)c(/C=C(\O)c2ccccc2)nc1NO	0	0	?	0	0	0
O=C(Nc1cccc(F)c1)N1CCN(C/C=C/c2ccccc2)CC1	0	0	0	0	0	8.91µM
O=C(Nc1ccccc1Cl)N1CCN(C/C=C/c2ccccc2)CC1	0	0	0	0	0	?
COc1cccc(NC(=O)c2cccc(S(=O)(=O)N3CCN(Cc4ccccc4)CC3)c2)c1	0	0	0	0	0	6.31µM
O=C(CN1C(=O)NC2(CCc3ccccc32)C1=O)c1ccc(Cl)cc1 (centres undefined)	0	0	0	0	0	?
Cc1cc(C)c(C(=O)COC(=O)c2cccc(S(=O)(=O)NCc3ccccc3)c2)cc1C	0	0	0	0	0	?
Clc1ccccc1C(c1ccccc1)(c1ccccc1)n1ccnc1	0	0	0	0	0	10µM
CC(C(O)c1ccccc1)N(C)CCOC(c1ccccc1)c1ccccc1 (centres undefined)	-	0	-	-	0	-
O=C(O)c1cc(O)c2c(c1)C(=O)c1cccc(O)c1C2=O	0	22.4µM	?	0	0	0
CC(C)(C)c1ccc(S(=O)(=O)N2C=CC(C(F)(F)F)=NCC2)cc1	0	0	0	0	0	?
CCOC(=O)[C@]12CCCC=C1N(Cc1ccc(Cl)cc1Cl)C(=O)[C@H](CC(=O)N1CCOCC1)C2	-	0	0	-	0	0
CCOc1ccc(NC(=O)CSc2nc(N)c(-c3ccccc3)c(=O)[nH]2)cc1	0	0	0	0	0	0
CN(Cc1ccc(F)cc1)C(=O)c1cccc(S(=O)(=O)N2CCN(c3ccccc3)CC2)c1	0	0	0	0	0	?
Cc1ccc2cc3cc(C(=O)N(C)c4ccccc4C)oc3nc2c1	-	0	0	-	-	?
CCOC(=O)C1(CC2CC2)CCN(C(=O)c2cc(OC)nc3ccccc23)CC1	0	0	0	0	?	?
CN(CCOc1ccc(Cl)cc1)C(=O)c1cc(-c2ccco2)nc2ccccc12	0	0	?	0	0	10µM
Cc1ccc(S(=O)(=O)N2CCN(Cc3ccccc3Cl)CC2)cc1	-	0	0	-	-	0
CSc1nsc(SC)c1NC(=O)Nc1ccccc1C	0	0	0	-84	0	0
Fc1cccc(Cl)c1CNc1n[nH]c(-c2ccco2)n1	-	0	0	-	-	0
C/C(=N\NC(=S)NC1CCCCC1)c1cccs1	0	0	?	0	0	?
O=C(Cn1sc2ccccc2c1=O)Nc1ccc(Cl)cc1	0	7.1µM	0	0	0	0
Cc1cccc(NC(=S)Nc2ccccn2)c1	0	0	?	0	0	11µM
O=c1[nH]c(CN2CCN(Cc3ccccc3)CC2)nc2scc(-c3ccccc3)c12	0	0	0	0	0	?
CCOc1ccc(C2CC(=O)NC(NC(=O)c3cccc(Cl)c3)=N2)cc1 (centres undefined)	-	0	0	-	-	0
Cc1cc(C(=O)COC(=O)c2ccc(O)cc2)c(C)n1-c1ccccc1F	0	0	0	0	0	10µM
